PrPC surface inh: inhibitors of human cell surface prion protein PrPC; TR-FRET read-out; inhibition, % at 13.8 µM; hit rate 0.43% among 370,000; in the data active means inhibition above about 24%; further: 0% = median of the test wells and 100% = reference compound wells
RecA splice inh: Mtb RecA intein splicing inhibition. AID 2221. P9WHJ3. hit rate 0.75% among 290,000. cell-free RecA intein splicing, fluorescence. inhibition, % (no concentration beside the values); in the data active means inhibition above about 30%;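 further: 0% = vehicle wells and 100% = reference inhibitor control wells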
GDH-TPI counter-1: inhibits GDH-TPI coupling enzymes, artifact for Mtb FBA screen. GDH-TPI coupled enzyme counterscreen, NADH absorbance. inhibition, % at 4.8 µM. hit rate 1.2% among 360,000; in the data active means inhibition above about 30%;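 further: 0% = DMSO wells and 100% = wells lacking the enzyme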
BJeLR viability: kills HRASV12-expressing BJeLR cells. BJeLR (HRASV12) viability, CellTiter-Glo ATP luminescence, 48 h. inhibition, % (concentration not given with the values). hit rate 0.17% among 300,000. AID 1554; in the data active means inhibition above about 50%
FBA Mtb inh: inhibits M. tuberculosis FBA enzyme | P9WQA3 | purified M. tuberculosis FBA, fluorescence read-out | inhibition, % at 1 µM | hit rate 2.3% among 360,000;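 further: 0% = vehicle and 100% = reference inhibitor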
Target sequence (P9WQA3 whole entry, looked up): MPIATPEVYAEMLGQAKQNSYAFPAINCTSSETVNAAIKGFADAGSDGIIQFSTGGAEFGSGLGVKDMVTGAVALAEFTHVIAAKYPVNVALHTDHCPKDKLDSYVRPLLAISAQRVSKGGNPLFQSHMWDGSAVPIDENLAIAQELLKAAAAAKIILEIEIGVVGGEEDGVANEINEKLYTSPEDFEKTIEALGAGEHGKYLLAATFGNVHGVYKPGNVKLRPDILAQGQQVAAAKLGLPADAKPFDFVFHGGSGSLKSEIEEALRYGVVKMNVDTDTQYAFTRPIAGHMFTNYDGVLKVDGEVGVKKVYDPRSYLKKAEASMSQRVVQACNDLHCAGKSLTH
Mtb FBA confirm: confirmation of M. tuberculosis fructose-bisphosphate aldolase inhibitors; purified M. tuberculosis FBA, fluorescence read-out; shares compounds with FBA Mtb inh; inhibition, % at 1 µM; AID 651616; hit rate 78% among 5,600;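 further: 0% = vehicle wells and 100% = reference inhibitor wells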
GDH-TPI counter-2: GDH-TPI inhibition counter-screen for FBA inhibitors | shares compounds with FBA Mtb inh | GDH-TPI coupled enzyme counterscreen, fluorescence | inhibition, % at 1 µM | hit rate 81% among 5,600 | AID 652141; in the data active means inhibition above about 10%
GDH-TPI dose: GDH-TPI dose response counter-screen for Mtb FBA; shares compounds with FBA Mtb inh; GDH-TPI coupled enzyme assay, fluorescence, artifact counterscreen; IC50, µM; hit rate 79% among 170; AID 652145; call rule not given here
* hit, by the source's call; · = not tested or not shown; + = active, no number. An excerpt weighted towards active compounds, which were near 4.2% of everything screened. Unless noted, no stated cut-off is given here; in the data, active means inhibition above about 27%; inactive means the rest.

SMILES	PrPC surface inh	RecA splice inh	GDH-TPI counter-1	BJeLR viability	FBA Mtb inh	Mtb FBA confirm	GDH-TPI counter-2	others
COc1cc(COc2ccc3c(C)c(CCC(=O)O)c(=O)oc3c2)cc(OC)c1OC	-1.8	-5.4	13.9	-2.0	19.1	·	·
COc1ccc(-c2oc3ccc(N4CCOCC4)cc3c2C#CCO)cc1	-5.5	1.7	47.1*	9.8	33.3*	47.7*	35.4*
CCCCCNc1nc2sc3c(c2c(=O)n1-c1cccc(Cl)c1)CCN(C)C3	-0.9	-5.0	21.3	-2.6	52.1*	109.1*	88.8*
O=C(c1coc(=O)c(Br)c1)N1CCOCC1	-0.3	-4.1	17.6	3.8	98.2*	1.5	-3.3
COc1ccc(OCC(O)CN2CCOCC2)cc1 (stereo unspecified)	2.8	-2.9	-1.9	0.0	-3.0	·	·
COc1ccc(S(=O)(=O)N2CCN(C(=O)c3cccs3)CC2)cc1	3.6	1.6	-0.4	-6.6	79.3*	+	172.3*
CCOC(=O)c1[nH]c2cc(OC)c(OC)cc2c1NC(=O)c1ccc2c(c1)OCO2	-4.1	-4.4	4.9	3.5	-1.2	·	·
O=C(C(=O)N1CCC(CNS(=O)(=O)c2ccc3ccccc3c2)CC1)c1cc2ccccc2o1	2.0	·	·	·	·	·	·
C=CCN(CC#CC1=CCCCC1)Cc1ccc(OC)cc1OC	4.8	·	·	·	·	·	·
COC(=O)CN(c1ccc2c(c1)OCCO2)S(=O)(=O)c1ccccc1	7.7	0.7	1.4	-4.5	36.7*	12.1	-1.3	GDH-TPI dose=>10
CS(=O)(=O)c1cnc(-c2ccccc2)nc1Sc1ccc(F)cc1	0.2	1.3	8.0	-12.0	0.2	·	·
COc1ccc(S(=O)(=O)NCCCN2CCOCC2)c2ccccc12	-1.0	0.2	-5.3	-4.3	4.1	·	·
O=C1CC(O)(C(F)F)Oc2ccc3ccccc3c21 (stereo unspecified)	-8.6	-1.5	6.1	15.1	43.8*	31.2*	22.0*
Cc1noc(C)c1C(C)C1=CCCCC1 (stereo unspecified)	1.1	·	·	·	·	·	·
c1csc(-c2cnc3ccccc3n2)c1	-18.2	-7.8	-0.3	10.1	63.1*	-0.8	-2.1
O=C(Nc1ccccc1Cl)c1cc(C2CCCN(C(=O)C3CCCCC3)C2)on1 (stereo unspecified)	0.4	·	-1.8	·	-4.6	·	·
O=C1NC(=O)c2c(NC(=O)C3CCCO3)cccc21 (stereo unspecified)	-1.2	1.4	15.9	2.3	35.6*	96.8*	88.0*
CCCCC(=O)Nc1ccc2c(c1)nc1n2CCSC1	4.9	1.7	4.2	-22.8	3.6	·	·
N#CC(c1c(Cl)cccc1N1CCCCC1)N1CCCCC1 (stereo unspecified)	3.7	·	·	·	·	·	·
CCCCN1C(=O)Cc2c1nc(N)c1c(N)nc(N(CCC)CCC)c(C#N)c21	2.5	·	12.0	-1.8	-5.1	·	·
Cc1ccc(-c2cc(-c3ccc(C)cc3)[n+](-c3ccc(C(=O)[O-])cc3)c(-c3ccc(C)cc3)c2)cc1	-21.3	40.5*	45.8*	78.4*	37.5*	13.9	7.1	GDH-TPI dose=3.85*
CCOc1cc(/C=C/c2nc3ccccc3c(=O)[nH]2)ccc1O	-3.2	-2.2	20.7	4.5	-1.1	·	·
Cc1cc2ccccc2n1CCNC(=O)C(C)C	5.0	-4.8	6.2	3.6	3.6	·	·
CCCCN(C)CCNC(=O)c1cc2c(-c3ccccc3F)nn(C)c2s1	-2.3	-2.0	5.9	-0.2	45.9*	37.5*	32.5*
CCc1ccc(OCC(=O)Nc2ccc(-c3cc4ccccc4oc3=O)c(OC)c2)cc1	2.6	0.0	12.2	-1.1	37.2*	63.9*	45.8*
SMILES	PrPC surface inh	RecA splice inh	GDH-TPI counter-1	BJeLR viability	FBA Mtb inh	Mtb FBA confirm	GDH-TPI counter-2	others
CC(CC(=O)Nc1ccc2c(c1)c(=O)n(C)n2-c1ccc2ccccc2c1)C(F)(F)F (stereo unspecified)	-0.2	·	7.5	·	6.4	·	·
Cc1cc(=O)oc2cc(NC(=O)C(CCCN=C(N)N)NC(=O)OCc3ccccc3)ccc12 (stereo unspecified)	4.0	6.2	18.4	-1.5	37.1*	38.3*	22.9*
Oc1ccc2ccccc2c1CN1CCOCC1	-2.9	-9.5	4.3	9.3	10.2	·	·
CCN(CC)C(=O)CC[C@H]1CC[C@]2(CCCN(Cc3nccs3)C2)O1	-3.7	·	·	·	·	·	·
Cc1ccc(-c2cc(C(=O)NN=Cc3cccc(Oc4ccccc4)c3)[nH]n2)cc1C	3.3	·	·	·	·	·	·
O=C(Nc1nc2ncccn2c1-c1ccc(C(F)(F)F)cc1)c1ccccc1	-1.3	·	·	·	·	·	·
COc1cc2cc(C(=O)O)[nH]c2c(OC)c1OC	-6.2	0.5	-11.8	-7.8	34.6*	112.0*	73.9*
Cc1ccc(-c2c(NC(=O)c3cccc(C)c3)nc3ncccn23)cc1	-9.5	·	·	·	·	·	·
COc1ccccc1-c1oc2ccccc2c1C#CCCO	0.9	·	20.2	·	65.2*	6.5	4.5
O=c1c(-c2nnc(SCc3ccc(Cl)cc3Cl)o2)cccn1Cc1ccccc1	-5.8	2.7	20.4	6.9	52.4*	42.8*	22.7*
Cc1cccc(-c2cccc3c4c([nH]c23)[C@@H]2C[C@H](N(C)C(=O)Nc3ccccc3)[C@H]([C@H](C)O)C(=O)N2CC4)c1	4.3	·	·	·	·	·	·
CC(C)C(=O)Nc1ccc2c(c1)C(=O)N(CCC(=O)O)C2=O	-5.9	-1.4	6.4	2.6	40.0*	97.4*	80.5*
Cc1cc(C)c(NC(=O)CNC(=O)c2cc(C3CC3)nc3c2cnn3C(C)C)c(C)c1	12.4	·	8.0	·	34.5*	120.9*	92.2*
CN1CCN(c2cc(-c3cccc(C(=O)O)c3)nc3ccnn23)CC1	7.0	·	17.7	·	29.7*	54.6*	46.0*
COc1cccc(-c2nc(-c3ccccc3)c(-c3ccccc3)[nH]2)c1OCC(=O)O	4.6	8.1	12.4	0.3	84.1*	69.9*	53.5*
Cc1cc(OC(C)C(=O)NCCCN2CCOCC2)c2c(C)c(C)c(=O)oc2c1 (stereo unspecified)	-4.4	-0.3	9.2	7.2	63.5*	168.0*	180.8*
Cc1cc(OCC(=O)N2C[C@H]3C[C@@H](C2)c2cccc(=O)n2C3)c2c(C)c(C)c(=O)oc2c1	-0.6	·	8.8	2.0	39.6*	38.5*	22.9*
O=C1NCCN1CCN1C(=O)c2ccccc2NC1c1ccccc1 (stereo unspecified)	8.3	-5.3	4.1	-3.8	72.3*	108.4*	91.4*
CC(=O)C1=C(C)N(Cc2ccc(Cl)cc2)C(=S)NC1c1ccc(Cl)cc1 (stereo unspecified)	15.3	·	·	·	·	·	·
O=C(N/N=C/c1ccc2c(c1)OCO2)c1sc2cc(Cl)ccc2c1Cl	2.1	-1.3	8.3	-13.2	-1.5	·	·
O=C(N/N=C/c1cccn1-c1ccccc1)c1ccncc1	0.8	-1.3	15.4	0.5	-1.2	·	·
Cc1ccc(Nc2nnc(-c3ccccc3N)o2)cc1C	7.8	-6.3	7.3	-8.0	49.0*	11.1	2.6	GDH-TPI dose=3.15*
Cc1cc(/C=N/NC(=O)Cn2c3ccccc3c(=O)c3ccccc32)c(C)n1-c1ccccc1	0.2	-77.0	8.6	-2.9	66.1*	+	+
CC(C)(C)c1ccc(C(=O)Nc2cc(Cl)ccc2-c2nn[nH]n2)cc1	1.8	·	·	·	·	·	·
